From PubChem
An excerpt weighted towards active compounds, which were near 19% of everything screened.
TDP1 cell noCPT: qHTS for Inhibitors of human tyrosyl-DNA phosphodiesterase 1 (TDP1): qHTS in cells in absence of CPT. DT40 Tdp1-/- hTDP1 cells, no CPT, ATP luminescence, 48 h. Potency, µM (titrated, usually from 46.2 µM), for inactives: top-dose activity change, negative = growth inhibition, most hits filed as inhibitors. 420,000 compounds, 15% hits. AID 686978, 2013; also: potency is read from the fitted curve at half-maximal effect; nearly all actives have a fitted effect of over 55% in size
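Seeded 400 DT40-hTDP1 cells/well (vehicle DMSO, no 20 nM CPT); pinned compounds; ≥48 hr at 37 °C; CellTiter-Glo luminescence as viability measure.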
IL1B secr inh: blocks inflammasome-driven IL-1 beta release; THP-1 LPS/ATP IL-1B secretion, AlphaLISA, 16 h; hits give low values; activity change, % at 57.5 µM; 360,000 compounds, 4.7% hits; in the data active = activity change below about -50%; inconclusive = mostly about -30% to -49%
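THP-1 cells pretreated 1 hr with compounds (up to 57.5 uM final), then stimulated with LPS (250 ng/mL final) plus ATP (1.25 mM final); secreted IL-1B measured by AlphaLISA after 16 hr, decreased signal indicating inhibition.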
DT40 TDP1 CPT: growth inhibition of DT40 Tdp1-/-;hTDP1 cells with camptothecin (screen for TDP1 inhibitors). chicken DT40 Tdp1-/-;hTDP1 cells + 20 nM CPT, ATP luminescence, 48 h. Potency, µM (top dose mostly 46.2 µM), without a hit: at the highest dose activity change, negative = growth inhibition, actives largely listed as inhibitors. 420,000 compounds, 12% hits; also: potency is read from the fitted curve at half-maximal effect; nearly all actives have a fitted effect of over 55% in size
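Chicken DT40 Tdp1-/- cells complemented with human TDP1, 400 cells/well, exposed to compounds plus 20 nM camptothecin for at least 48 h at 37 C; viability read as ATP content by CellTiter-Glo luminescence.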
HT1080-NT tox: kills 2HG-producing HT-1080-NT fibrosarcoma cells; HT-1080-NT fibrosarcoma viability, CellTiter-Glo ATP luminescence, 48 h; Potency, µM (titrated, usually from 46.1 µM), for inactives: at the top dose activity, negative = less viability, usual class: cytotoxic; 360,000 compounds, 1.6% hits;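 also: NT is the 2HG producing partner of a matched IDH1 knockdown line; potency is read from the fitted curve at half-maximal effect; 0% = DMSO-treated cells and -100% = media-only wells without cells; nearly all actives have a fitted effect of over 55% in size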
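750 cells/well, RPMI + 5% FBS; 2 h settle, compound pin-transfer, 48 h at 37 degrees C. CellTiter-Glo 10 min RT, luminescence. Normalized to DMSO and media-only wells.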
HT1080 IDH1KD tx: kills HT-1080 cells with IDH1 knockdown; HT-1080 IDH1 knockdown viability, ATP luminescence, 48 h; Potency, µM (doses to about 46.1 µM), for the others: top-dose activity, negative = toxicity, usual class: cytotoxic; 360,000 compounds, 2% hits;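 also: potency is read from the fitted curve at half-maximal effect; 0% = DMSO wells and -100% = cell-free medium wells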
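Cytotoxicity counter-line: IDH1KD HT-1080, 48 h, CellTiter-Glo. Curves classed by r2, magnitude and activity.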
An asterisk follows results filed as active; ? = inconclusive; . = not tested or not shown; [ ] = dose if it differs, or a comment. Unless noted, calls follow the shape of the dose curve; as a rule, active = well fitted curve in the direction sought with a large enough effect; inconclusive = small, poorly fitted or top-dose-only effect, or another doubt; inactive = no such curve, though single readings can be large; an effect the other way counts as inactive or inconclusive. Unless noted, % is scaled to controls: 0 for no effect and ±100 for the full control effect.

SMILES | TDP1 cell noCPT | IL1B secr inh | DT40 TDP1 CPT | HT1080-NT tox | HT1080 IDH1KD tx
Oc1ccccc1Nc1nc(NCc2ccco2)c2ccccc2n1 | 21µM* | -63* | 16µM* | -13% | -6%
Clc1ccccc1N/N=C/c1ccc2c(c1)OCO2 | -21% | -1 | 7% | -5% | -14%
CCOc1ccc(-c2nc(C#N)c(NCc3ccco3)o2)cc1 | ? | ? | 21µM* | -4% | 21%
c1cc2c(cc1C1=NNC(=NC3CC3)SC1)OCCO2 | 16µM* | -22 | 21µM* | 16µM* | 12µM*
Cc1ccc(NC(=O)C2CCN(c3ncnc4c3nc3n4CCCCC3)CC2)cc1Cl | ? | ? | ? | -12% | -4%
CN1CCc2c(c3c(n2C)CCN(C)C3c2ccc(F)cc2)C1c1ccc(F)cc1 (stereo not given) | ? | 0 | ? | -9% | -2%
O=[N+]([O-])c1ccc(Cl)c(-c2ccc(/C=N/n3cnnc3)o2)c1 | -20% | -26 | 3% | -3% | 6%
OC(c1ccc(Cl)c(Cl)c1)c1ncc(-c2ccccc2Cl)[nH]1 (stereo not given) | ? | 0 | ? | ? | ?
CC(=O)N1CCCc2cc(S(=O)(=O)N(C)CC(=O)Nc3ccc(F)c(Cl)c3)ccc21 | 21µM* | . | 10µM* | . | .
CCCCNC(=O)C(NC(=O)c1cccnc1)C(=O)c1ccccc1 (stereo not given) | 10% | 11 | -1% | 15% | 19%
Cc1ccc(C(=O)N2CCN(c3nc4ccccc4n3C)CC2)cc1 | 0% | -20 | ? | 0% | -1%
CCCCC(=O)N(C)c1c(CC)nc2c(OCC(=O)c3ccc(F)cc3)cccn12 | ? | -4 | ? | -3% | 5%
COc1ccc(CN2CC[C@H]3C=CC[C@@H](C(=O)Nc4ccc(Cl)c(C(F)(F)F)c4)[C@H]3C2=O)cc1OC | 11µM* | ? | ? | -9% | -11%
CCCS(=O)(=O)Nc1cc2c(cc1NCc1ccccc1)n(C)c(=O)n2C | ? | . | 9.2µM* | . | .
CCc1ccc(CNC(=O)CC2C(=O)NCCN2Cc2ccccc2F)nc1 (stereo not given) | 5.2µM* | 10 | -18% | 2% | -16%
NC(=O)Cn1c(=O)n(CCCCCC(=O)NCc2ccc3c(c2)OCO3)c(=O)c2sccc21 | -12% | . | -14% | . | .
CCOC(=O)c1c(NC(=O)c2noc3c2CC(C(C)(C)C)CC3)sc2c1CCCC2 (stereo not given) | -6% | . | -14% | . | .
CC(=O)N/C(=C/c1ccc([N+](=O)[O-])cc1)C(=O)O | 18% | 3 | 3% | 14% | 9%
Cc1ccc(-c2ccc([C@H]3[C@@H]4C=CCC[C@@]4(C)C(=O)N3Cc3ccccc3)c(F)c2)cc1 | ? | -2 | ? | -19% | -4%
C[C@H](NC(=O)[C@@H]1CSC2c3ccccc3C(=O)N21)C(=O)NCc1c(F)cccc1Cl (stereo not given in full) | ? | -3 | ? | -3% | 0%
CCOc1ccc(C2=C(C(=O)CC)Sc3nncn3N2C(=O)CC)cc1 | ? | . | 16µM* | . | .
COc1ccc(C(=O)N2CCC(C(=O)Nc3ccc(Cl)cc3)CC2)cc1 | ? | . | 5.8µM* | . | .
CCOC(=O)C[C@H]1c2ccc(C(F)(F)F)cc2S(=O)(=O)N1c1cccc(OC)c1 | ? | 0 | ? | -2% | -12%
C=CCN(CC=C)C(=S)NC(=O)c1ccc([N+](=O)[O-])cc1 | 3.7µM* | 5 | 5.8µM* | -10% | -9%
O=C(COC(=O)c1ccc(OC(F)F)cc1)NCCC1=CCCCC1 | 0% | -5 | -1% | 7% | 2%
SMILES | TDP1 cell noCPT | IL1B secr inh | DT40 TDP1 CPT | HT1080-NT tox | HT1080 IDH1KD tx
CC(C)C[C@@H](CN)NC(=O)c1nc[nH]c1C(=O)N[C@@H](C)C(=O)CNC[C@H](C)NC(=O)c1nc[nH]c1C(=O)N[C@@H](CC(=O)O)C(=O)O | -6% | 39 | 0% | 15% | 0%
Cc1scc(C(=O)N/N=C/c2ccc(Cl)s2)c1C | 16µM* | -6 | ? | 21% | 21%
CC(C)(C)c1ccc(OCC(=O)N(c2ccccn2)C2CCCCC2)cc1 | 15µM* | 16 | ? | 12% | 10%
Cc1ccc(CNC(=O)Cn2c3ncccc3c(=O)n2-c2ccc(C)cc2)cc1 | ? | . | 21µM* | . | .
NC(=O)CN1C(=O)C(O)(CC(=O)/C=C\c2ccc3c(c2)OCO3)c2ccccc21 (stereo not given) | ? | -88* | -18% | ? | ?
NCc1csc(NC(=O)Nc2cccc(C(F)(F)F)c2)n1 | 23µM* | -18 | 16µM* | -18% | ?
O=c1[nH]c(/C(Cl)=C/c2cccc(F)c2)nc2cc(C(F)(F)F)ccc12 | 23µM* | 8 | ? | 3% | 6%
O=c1c2nnn(-c3ccc(Br)cc3)c2ncn1Cc1ccccn1 | -26% | 27 | -4% | 14% | 11%
CC(OC(=O)c1ccccc1OCC(=O)Nc1ccc(Br)cc1)C(=O)NC1CCCC1 (stereo not given) | 10µM* | . | 8.9µM* | 6% | 11%
Cc1ccc(NC(=O)C2CCCN(c3cnccn3)C2)cc1Cl (stereo not given) | 23µM* | . | ? | . | .
CCOC(=O)c1nn(-c2ccc(F)cc2)c(=O)c(C#N)c1C | 6% | 20 | 0% | 9% | 5%
COc1cccc(N2CC(O)=C(c3nc4ccccc4s3)C2=N)c1 | 1.5µM* | 61 | 1.6µM* | ? | ?
CS(=O)(=O)N1CCn2c1nc1ccccc12 | -22% | 3 | 14% | 9% | 7%
Cc1cccc(-c2nnc(C3CCN(S(=O)(=O)c4cccc(Cl)c4)CC3)o2)c1 | 2.9µM* | . | 3.7µM* | . | .
CCOc1ccc(S(=O)(=O)NCc2ccncc2)cc1 | 0.52µM* | -12 | 0.46µM* | -16% | -18%
CCOc1ccccc1Oc1ncnc2c1oc1ccccc12 | 21µM* | . | 13µM* | . | .
CC(C)CN1CCC(=O)N([C@H](CSc2ccccc2)Cc2ccccc2)CC1 | 16µM* | -17 | 18µM* | -1% | -9%
